Measured values taken from PubChem BioAssay AID1259343 (VanderVen Lab, College of Veterinary Medicine, Cornell …, 2017).
The whole screen tested about 6,200 compounds, of which about 2,900 (47%) were called active. The set was probably picked from earlier hits. This is one part of the list. Unmarked numbers belong to inactive results. No stated cut-off is given here; in the data, active means inhibition above about 50%; inactive means the rest.

experiment: Mycobacterium tuberculosis growth inhibition, primary screen (AID 1259343); details: inhibition: at 10 µM, active compounds read high; outcome: 10 uM

| Compound | inhibition |
| --- | --- |
| CCCCc1ccc(-c2csc(NC(=O)OC)c2C(N)=O)cc1 | 2.76% |
| CCCOc1ccc(C2c3c(oc4ccc(C)cc4c3=O)C(=O)N2c2nccs2)cc1 (stereo not drawn) | -18.8% |
| Cc1ccc(S(=O)(=O)Nc2ccc(Br)cc2Br)c(C)c1 | 50.7% (active) |
| Cc1cc(NC(=O)COC(=O)c2ccoc2)ccc1Br | 68.6% (active) |
| Cc1ccc(NC(=O)N(C)Cc2ccc(O)cc2)cc1F | 59.5% (active) |
| CNc1nnc(SCc2sc3ccccc3c2Cl)s1 | 48.5% |
| O=C(CCCn1c(=O)oc2ccccc21)Nc1cccc(-c2ccsc2)c1 | 34.8% |
| COc1ccc(C(=O)NC2CC(C)(C)Cc3occc32)cc1 (stereo not drawn) | -1.78% |
| Cc1ccnc(Nc2ccc(NCCNC(=O)Nc3cccc(Cl)c3C)nn2)c1 | 36.1% |
| CN(C)C(=O)N1CCN(c2cc(-c3ccccc3)c3ccccc3n2)CC1 | 30.6% |
| COc1cccc(OCC(=O)Oc2ccc(C(=O)c3ccc(C)cc3)cc2)c1 | 53% (active) |
| CC(C)S(=O)(=O)c1ccc(C(=O)Nc2onc3c2CCC3)cc1 | 84.8% (active) |
| CC(NC(=O)c1cc(Cl)ccc1F)c1ccc(Cl)s1 (stereo not drawn) | 41.4% |
| Cc1nc(N)sc1-c1ccc([N+](=O)[O-])o1 | -7.32% |
| COc1cc(OC)cc(-c2cc3c(Nc4ccccn4)nccc3n2C)c1 | 57% (active) |
| COc1ccc(CC2CN(C/C=C/c3ccccc3)CCO2)cc1 (stereo not drawn) | 41.6% |
| CN(C)c1cccc(Nc2nccc3c2cc(-c2ccccc2)n3C)c1 | 74.6% (active) |
| CCOC(=O)c1sc(NN=C(C#N)C#N)c(C(=O)OCC)c1C | 27.2% |
| CC(=O)NC(c1ccccc1)(c1ccccc1)C(F)(F)F | 7.55% |
| O=S(=O)(Nc1ccc(F)cc1F)c1ccccc1Cl | 82.3% (active) |
| CCOC(=O)CSc1nnc(Nc2ccc(C)cc2)s1 | -19.5% |
| CCCc1ccc(-c2ccc(NC(=O)C3COCCO3)cc2)cc1 (stereo not drawn) | 72.3% (active) |

| Compound | inhibition |
| --- | --- |
| O=C(N1CCc2ccccc2C1)N1c2ccccc2Sc2ccccc21 | -20% |
| CCN1CCN(c2cc3c(cc2F)c(=O)c(C(=O)O)cn3C2CC2)CC1 | 99.3% (active) |
| CC(C)(C)c1ccccc1NS(=O)(=O)c1ccc(Cl)s1 | 23.7% |
| Clc1ccc(CNCc2cn[nH]c2-c2ccc(-c3ccccc3)cc2)s1 | 74.1% (active) |
| CCCCCCSC1=C(C#N)C(=O)NC(CO)S1 (stereo not drawn) | 98.9% (active) |
| Nc1ccc2oc(-c3cccc(I)c3)nc2c1 | 60.4% (active) |
| CCS(=O)(=O)Oc1ccc(CN(C(=O)c2cccc([N+](=O)[O-])c2)C(C)C)cc1 | -14.5% |
| CC1CCC(NC(=O)c2ccc(Br)o2)CC1 (stereo not drawn) | 25.1% |
| O=c1oc(-c2ccco2)nc2ccc(Br)cc12 | 41.6% |
| Cc1cc(Cn2ccnc2-c2cc3ccc(F)cc3[nH]c2=O)on1 | -7.89% |
| Cc1nc(-n2nc(-c3cccs3)cc2NC(=O)c2ccc(F)cc2)[nH]c(=O)c1C | 99.3% (active) |
| O=[N+]([O-])c1cc(S(=O)(=O)Nc2cc(Cl)ccc2-n2cncn2)ccc1Cl | 67.4% (active) |
| COc1c(C)cc(C(=O)C2CCCN(Cc3cnc(SC)nc3)C2)cc1C (stereo not drawn) | 47.7% |
| N#CC1(c2ccccc2)CCC2(CC1)N=C(N)Nc1nc3cc4c(cc3n12)OCCCO4 (stereo not drawn) | 45.8% |
| Cc1cc(NC(=O)c2cccc(F)c2)n(-c2nc3c(c(=O)[nH]2)CCC3)n1 | 101% (active) |
| Cc1[nH]nc(Nc2ccc(Cl)c(Cl)c2)c1[N+](=O)[O-] | 70.3% (active) |
| Cc1cc(=O)[nH]c(Nc2nc(C)c3cc(C)c(C)cc3n2)n1 | -34.5% |
| O=C(CCC(F)(F)F)N1CCCC(CCc2ccc(F)cc2F)C1 (stereo not drawn) | 66% (active) |
| NC(=O)C1CCN(C(=O)CCC2CCCC2)CC1 | -28.4% |
| O=C(NCCCOCc1ccccc1)c1cc(Cl)c[nH]1 | 77.7% (active) |
| Cc1nnc(N2C(=O)C(=O)C(=C(O)c3ccc(OC(C)C)cc3)C2c2ccc([N+](=O)[O-])cc2)s1 (stereo not drawn) | 35.4% |
| C1CCC(C(CC2CCCCN2)C2CCCCC2)CC1 (stereo not drawn) | 55.1% (active) |

| Compound | inhibition |
| --- | --- |
| Cc1ccc(-c2nnc(SCC(=O)N3CCC(C)CC3)o2)cc1 | -35.9% |
| Fc1cccc(CSc2ncnc3c2nnn3Cc2ccccc2F)c1 | 29.2% |
| Cc1cccc(-n2cc(CNCC3CCCO3)c(-c3cccc(F)c3)n2)c1 (stereo not drawn) | inactive |
| O=C(C=Cc1cccs1)NC1CCCCC1 | 37% |
| CCCCSc1nnc2c(n1)OC(C)(CC)Nc1ccccc1-2 (stereo not drawn) | -11.3% |
| Cc1nc(SCc2nc3ccccc3o2)c2ccccc2n1 | 51.7% (active) |
| COc1ccc(NC(=O)CSCc2ccccn2)cc1OC(F)F | 17.9% |
| O=[N+]([O-])c1cccc2nsnc12 | -16% |
| O=C(Nc1nccs1)c1ccc(COc2ccc(F)cc2)o1 | 29.5% |
| O=c1cnc2ccccc2n1CCOc1ccc(Br)cc1 | 22.6% |
| Cc1cc(C)cc(NC(=O)CSc2ccc(-c3ccncc3)nn2)c1 | 84.3% (active) |
| N#Cc1ccc(NC(=O)NCc2ccn(-c3ccccc3)n2)cc1 | 32.1% |
| Clc1cccc(N2CCN(C3CCCN(Cc4ccc5nsnc5c4)C3)CC2)c1 (stereo not drawn) | 75.5% (active) |
| CN(CC(=O)Nc1ccccc1Br)C1CCc2ccccc21 (stereo not drawn) | 34.1% |
| CNc1snc(C)c1C(=O)OCc1ccc(-n2cccn2)cc1 | 50.2% (active) |
| O=C(NC12CC3CC(CC(C3)C1)C2)c1cccs1 | 98.1% (active) |
| O=C1C(=C2SCCS2)CCCC12CC2c1ccccc1 (stereo not drawn) | 50.8% (active) |
| COc1ccc(-n2cc(CNCc3ccc4c(c3)OCO4)c(-c3ccccc3Cl)n2)cc1 | 61.7% (active) |
| O=C(c1cc(F)cc(F)c1)N1CCOC(COc2cccc(C(F)(F)F)c2)C1 (stereo not drawn) | 84.5% (active) |
| CCCc1cc(NC)n2ncc(-c3ccccc3)c2n1 | -27.3% |
| CN(Cc1ccccc1)C(=O)NCCc1ccc2c(c1)CCO2 | 66.7% (active) |
| O=C1C(Cl)=C(Nc2cccc(Br)c2)C(=O)N1Cc1ccc(Br)cc1 | 61% (active) |

| Compound | inhibition |
| --- | --- |
| O=C(Cc1cccc(Cl)c1)N1CCOC(COc2ccc3c(c2)CCCC3)C1 (stereo not drawn) | 44% |
| COc1cccc(-c2ccc(CNC(=O)c3n[nH]c(=O)[nH]3)cc2)c1 | 76.1% (active) |
| COc1ccc(CNc2ccc([N+](=O)[O-])cc2)cc1 | 4.07% |
| COc1cc(NC(=O)c2ccc3c(c2)NC(=O)CS3)cc(OC)c1 | 62.6% (active) |
| CC(Oc1ccc(-n2cnc(-c3ccccc3)c2)cc1)C(N)=O (stereo not drawn) | 43.6% |
| CN(Cc1cnn(-c2ccc(F)cc2)c1)Cc1nc(CC2CC2)no1 | 23% |
| O=C(CCc1cccs1)N1CCOC(CCCc2ccccc2)C1 (stereo not drawn) | 34.9% |
| CCc1ccc(OCc2ccccc2C(=O)Nc2ccc3nc(C)cc(N)c3c2)cc1 | 33.8% |
| Cc1ccc(-n2nc3c(c2NC(=O)/C=C\c2ccccc2)CSC3)cc1 | 84% (active) |
| Cc1nc(COc2ccc(Oc3nccs3)cc2)oc1C | 80% (active) |
| c1ccc2c(c1)OCC(CSc1nnnn1C1CCCC1)O2 (stereo not drawn) | 96.2% (active) |
| Cc1ccc(CSc2nc(CC(=O)NC3CC3)cs2)cc1 | 50% |
| CSc1ccc(C=CC(=O)c2ccc3c(c2)OCCO3)cc1 | -10.1% |
| CC(=O)Nc1ccc(Sc2nc(C)cc(C)c2C#N)cc1 | -11.9% |
| O=C(Nc1ccc(Oc2ccccc2)nc1)C1CCN(C(=O)c2ccco2)CC1 | 90.5% (active) |
| CN(C)C(=S)SSC(=S)N(C)C | 102% (active) |
| c1ccc(N2CCC(=NC3=NCCCCC3)N2)cc1 | 4.7% |
| Cc1ccc(COc2ccc(/C=N\NC(=O)CN3CCCCC3)cc2)cc1 | 83.3% (active) |
| CCOC(=O)C(C#N)=NNc1sc(C(=O)OCC)c(C)c1C(=O)OCC | -20.8% |
| O=C(Cn1nnnc1-c1ccc(Br)cc1)c1ccccc1 | 89.4% (active) |
| CCC(=O)Nc1sc2c(c1-c1nc3ccccc3s1)CCN(CC)C2 | 60.8% (active) |
| COc1cc(COc2ccc(NC(C)=O)cc2)c(OC)cc1Br | 19.7% |

| Compound | inhibition |
| --- | --- |
| O=C(NS(=O)(=O)c1ccc(Cl)cc1F)c1cccc2cn[nH]c12 | 22.9% |
| CN(C)CCCNc1cc(C(C)(C)C)nc2c(-c3ccc(Cl)cc3)cnn12 | 36.7% |
| CCc1cc(=O)[nH]c(-n2nc(C)cc2NC(=O)c2ccc(-c3ccccc3)cc2)n1 | 103% (active) |
| S=c1[nH]nc(COc2ccccc2Cl)o1 | -28.9% |
| O=C(CSC(F)(F)F)NCC1CCC1 | -78.2% |
| O=c1c(O)cccc2cc(O)c(O)c(O)c12 | 64.6% (active) |
| O=[N+]([O-])c1cnc(Nc2ccccc2Cl)c([N+](=O)[O-])c1 | -16.6% |
| O=S(=O)(Oc1ccc2oc3ccccc3c2c1)c1ccc2c(c1)OCCO2 | 31.3% |
| CCN(CC)C(=S)S | 92.6% (active) |
| CCOc1ccc(OCCCOc2ccc(Cl)cc2)cc1 | inactive |
| O=C(Nc1nncs1)c1ccc(C2CCCCC2)cc1 | 82.1% (active) |
| O=C(c1cc(COc2ccc(-n3cncn3)cc2)on1)N1CCC(c2ccncc2)CC1 | 35.6% |
| Cc1[nH]n(-c2cccc(Cl)c2)c(=O)c1C=NCCc1ccccc1 | 72.9% (active) |
| COc1ccccc1CN(Cc1cccc(C(F)(F)F)c1)Cc1nc(C(=O)O)co1 | 9.16% |
| CCC(C)(C)C1CCC(NC(=O)c2ccnc(C)n2)CC1 (stereo not drawn) | 70.8% (active) |
| COC(=O)c1ccccc1NC(=O)c1cc(-c2cccs2)n(C2CCS(=O)(=O)C2)n1 (stereo not drawn) | 42.9% |
| CC(C)CN(CCC(=O)O)c1nc(-c2ccccc2Cl)nc2ccccc12 | 37.1% |
| Cc1csc2nc(O)c(C(=O)NCCc3ccccc3)c(=O)n12 | 82.8% (active) |
| CC(C)(C)n1nc(C2CC2)cc1C(=O)NCC1Cc2ccccc2O1 (stereo not drawn) | -7.17% |
| CCCc1cc(=O)[nH]c(-n2nc(C)cc2NC(=O)c2cc(OC)cc(OC)c2)n1 | -22.1% |
